Measured values reported in PubChem BioAssay (NCI).
Compounds without any hit were thinned out: in the full panel of roughly 79,000, 15% have a hit. No stated cut-off is given here; in the data, active means growth inhibition above about 70%; inactive means the rest.

Columns and labels:
[1] = NCI Yeast Anticancer Drug Screen. Data for the rad50 strain (AID 155);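 further: 0% = growth of vehicle-only cultures of the same strain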; conditions: S. cerevisiae rad50 strain growth inhibition; at 50.0 µM; active compounds read high
Procedure, shortened: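 DNA repair mutant yeast, compound exposure, growth read-out; inhibition is taken relative to vehicle.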

[2] = NCI Yeast Anticancer Drug Screen. Data for the mec2-1 strain (AID 157); conditions: S. cerevisiae mec2-1 strain, at 50.0 µM, active compounds read high
Procedure, shortened: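 Strain: mec2-1 (DNA repair/cell cycle alteration). Compound exposure, then growth measured; inhibition expressed relative to vehicle.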

[3] = NCI Yeast Anticancer Drug Screen. Data for the sgs1 mgt1 strain (AID 161);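 further: 0% = growth of cultures given vehicle only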; conditions: S. cerevisiae sgs1 mgt1 strain, at 50.0 µM, active compounds read high
Procedure, shortened: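 Read-out: growth inhibition vs vehicle controls. Cells: mutant yeast strain deficient in DNA damage repair.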

[4] = NCI Yeast Anticancer Drug Screen. Data for the cln2 rad14 strain (AID 165);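 further: 0% = growth equal to vehicle treated cultures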; conditions: S. cerevisiae cln2 rad14 strain, at 50.0 µM, active compounds read high
Procedure, shortened: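 Compounds are applied to the cln2 rad14 yeast strain, and growth is then compared with that of vehicle-treated cultures to give inhibition.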

[5] = NCI Yeast Anticancer Drug Screen. Data for the bub3 strain (AID 167); conditions: S. cerevisiae bub3 mutant strain, at 50.0 µM, active compounds read high
Procedure, shortened: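 In this screen, a yeast mutant lacking normal mitotic checkpoint function is challenged with compound. Relative growth versus vehicle gives the inhibition value.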

[6] = NCI Yeast Anticancer Drug Screen. Data for the mlh1 rad18 strain (AID 175); conditions: S. cerevisiae mlh1 rad18 strain growth inhibition; at 50.0 µM; active compounds read high
Procedure, shortened: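 Read-out is yeast growth inhibition, calculated against vehicle-only controls. The compound was applied to a strain engineered with DNA damage repair alterations.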

Measured: growth inhibition

CCN(CC)CCCC(C)Nc1nncc2ccccc12 (stereo unspecified)
inactive: [1] -19.2% | [2] -2.1% | [3] 2.55% | [4] -17.3% | [5] -1.3% | [6] -8.95%

COC(=O)C1(C(=O)OC)C/C(C)=C(/C)SCCCS1
inactive: [1] -12.7% | [2] -5.6% | [3] -14.8% | [4] 19.9% | [5] -23.1% | [6] -26.4%

O=C1NC(=O)C2(CCCCCC2)N1
inactive: [1] -23.9% | [2] -23.9% | [3] 10.1% | [4] -0.65% | [5] -4.1% | [6] -26.7%

Cn1c(=O)c2c(nc(N(CCN(N=O)c3nc4c(c(=O)n(C)c(=O)n4C)n3C)N=O)n2C)n(C)c1=O
inactive: [1] -11% | [2] -4.35% | [3] -25.7% | [4] -0.3% | [5] -8.85% | [6] -0.65%

COC(=O)Cc1onc(-c2ccccc2)c1[N+](=O)[O-]
inactive: [1] -17.3% | [2] -12.2% | [3] -4.8% | [4] 19.9% | [5] 28.9% | [6] 32%

CCn1c2ccc([N+](=O)[O-])cc2c2c([N+](=O)[O-])c(NC=O)ccc21
inactive: [1] 12.2% | [2] 15.2% | [3] -4.55% | [4] 17.6% | [5] 13.8% | [6] 28.2%

CCCCCCC1CCC(=O)CC1
inactive: [1] 31.9% | [2] 4.3% | [3] -14.6% | [4] -10.1% | [5] -7.3% | [6] 34.5%

CC(=O)OC1CC[C@@]2(C)C(C1)CC(OC(C)=O)[C@@H]1C2CC(OC(C)=O)[C@]2(C)C(C(C)CC=C(c3ccc(Cl)cc3)c3ccc(Cl)cc3)CCC12 (stereo partly specified)
inactive: [1] 0.4% | [2] 2.8% | [3] 3.05% | [4] 11.1% | [5] 20.5% | [6] 5%

O=C(O)c1cc(=O)[nH]c(=S)[nH]1
inactive: [1] -18.6% | [2] 5.65% | [3] -19.5% | [4] 8.05% | [5] -9.25% | [6] -15.6%

Cc1ccc2c(c1)NC(C1Nc3cc(C)ccc3O1)O2 (stereo unspecified)
inactive: [1] -0.3% | [2] -6.8% | [3] -1.25% | [4] -46.5% | [5] -16.9% | [6] -12.2%

O=c1[nH]cc(NCCc2ccccc2)c(=O)[nH]1
inactive: [1] 0.75% | [2] -4% | [3] -17.4% | [4] -50.9% | [5] 7.4% | [6] 1.6%

Nc1nc(N)nc(-c2ccccc2NS(=O)(=O)c2ccc([N+](=O)[O-])cc2)n1
inactive: [1] 1.6% | [2] 21.8% | [3] 6.2% | [4] 3.45% | [5] 11.2% | [6] 38.4%

Nc1ccc2c(c1)Cc1cccc(N)c1-2
inactive: [1] 31.8% | [2] 11.2% | [3] 0.7% | [4] 11% | [5] 7.2% | [6] 1.9%

CN1C(=O)C2C=CC1c1ccccc12 (stereo unspecified)
inactive: [1] -0.75% | [2] -3.95% | [3] -8.8% | [4] -37% | [5] -6.5% | [6] 2.55%

Cc1ccc(SSCC(O)C(O)CSSc2ccc(C)cc2)cc1 (stereo unspecified)
inactive: [1] 11.6% | [2] -18.6% | [3] -30.6% | [4] 21.8% | [5] -5.6% | [6] 10.1%

CC12CCC(CC1)C(C)(C)N=C(N)S2
inactive: [1] -3.1% | [2] -10.8% | [3] -2.75% | [4] -18% | [5] -11.2% | [6] -20%

CCOC(=O)C1=C(SC)SC(C(=O)OCC)C2C=C(C)C=CN12 (stereo unspecified)
inactive: [1] -5.2% | [2] -19.4% | [3] -10.7% | [4] 5.05% | [5] -32.9% | [6] 3.75%

CN(C)c1ccc(C2(c3ccc(N(C)C)cc3)NNC(=O)c3ccccc32)cc1
inactive: [1] 17.2% | [2] 7.95% | [3] 9.35% | [4] 12.7% | [5] 21.1% | [6] -0.3%

C=CCNC(=S)/N=C\c1c(C)[nH]n(-c2ccccc2)c1=O
inactive: [1] -23.8% | [2] -27.2% | [3] -24.6% | [4] -17.6% | [5] -17.6% | [6] -5.7%

Cc1ccc(S)c(C(O)(C(F)(F)F)C(F)(F)F)c1
inactive: [1] -4.75% | [2] 3.65% | [3] 11.7% | [4] 3.55% | [5] 8.3% | [6] 23.2%

CC(=O)Oc1ccc(OC(C)=O)c2cc3ccccc3cc12
inactive: [1] -28.1% | [2] -29.1% | [3] -32.9% | [4] -6.6% | [5] -12.8% | [6] -19.8%
